{
  "source": "PubChem BioAssay (NCATS)",
  "key": {"[1]": {"target": "Cytochrome P450 3A4 (Homo sapiens) (UniProt P08684)", "sequence (P08684 whole entry, looked up)": "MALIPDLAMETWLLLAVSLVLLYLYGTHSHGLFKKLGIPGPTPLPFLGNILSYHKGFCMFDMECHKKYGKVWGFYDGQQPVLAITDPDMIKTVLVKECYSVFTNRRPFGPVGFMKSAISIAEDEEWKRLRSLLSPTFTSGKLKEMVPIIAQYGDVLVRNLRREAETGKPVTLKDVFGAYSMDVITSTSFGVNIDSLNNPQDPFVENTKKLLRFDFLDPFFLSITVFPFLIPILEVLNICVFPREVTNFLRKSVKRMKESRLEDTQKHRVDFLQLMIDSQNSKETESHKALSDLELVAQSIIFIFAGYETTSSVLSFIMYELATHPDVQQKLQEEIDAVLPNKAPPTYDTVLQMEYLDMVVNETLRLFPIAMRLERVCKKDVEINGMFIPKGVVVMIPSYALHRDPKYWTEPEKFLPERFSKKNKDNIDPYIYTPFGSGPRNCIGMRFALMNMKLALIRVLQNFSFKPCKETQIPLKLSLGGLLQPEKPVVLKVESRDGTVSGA", "assay": "qHTS Assay for Inhibitors and Substrates of Cytochrome P450 3A4 (AID 884); also: potency is read from the fitted curve at half-maximal effect; as to activity change, negative = inhibition: % is scaled to controls: 0 for no effect and ±100 for the full control effect; as to all read-outs here: nearly all actives have a fitted effect of over 50% in size", "how_it_was_run": "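20 nM human CYP3A4 with 25 uM Luciferin-PPXE (at KM) in 200 mM KPO4, preincubated 10 min with compound; NADPH regeneration started a 60 min RT reaction. Luciferin detected by luminescence, normalized to 57 uM ketoconazole as full inhibition.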"}, "[2]": {"assay": "Confirmation and Secondary Assay for Modulators of Hemoglobin Beta Chain Splicing at IVS2 654 locus (AID 910);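 as to all read-outs here: HeLa cells stably carrying EGFP split by mutant beta-globin IVS2-654 intron; % of control where 0% means no effect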", "how_it_was_run": "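Readout: per-well total peak green fluorescence (488 nm ex, 500–520 nm em) from objects 5–250 µm, reflecting correct splicing of an EGFP-654 reporter. Compounds were applied for 2 days at 37 °C to overnight-plated HeLa EGFP-654 cells; controls were DMSO and 500 nM IVS2-654 PNA.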"}, "[3]": {"assay": "Confirmation and Secondary Assay for Modulators of Hemoglobin Beta Chain Splicing at IVS2 705 locus (AID 930);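 as to all read-outs here: GFP fluorescence per well restored by corrected splicing of the IVS2-705 intron in EGFP; % of control where 0% means no effect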", "how_it_was_run": "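First, HeLa EGFP-705 cells are seeded at 500/well in Optimem with 2% FCS and left overnight. Next, compound or DMSO is added for 2 days. Finally wells are laser-scanned and total peak GFP intensity scored.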"}, "[4]": {"assay": "qHTS Assay for Lipid Storage Modulators (AID 1519; calls by dose curve; as to activity change, negative = inhibition: % is scaled to controls: 0 for no effect and ±100 for the full control effect)", "details": "Drosophila S3 cells, BODIPY lipid droplet/cell ratio, laser cytometry, cells loaded with oleic acid; for activity change, negative = inhibition: at 57.5 µM (top of the series)", "how_it_was_run": "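Cells seeded at 5,000 per well were treated with compounds over a concentration series and loaded with oleic acid (400 uM, as added). Lipid droplet fluorescence (488 nm excitation, 500-530 nm channel) was read by laser-scanning cytometry and normalized to 20 uM Triacsin C.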"}, "[5]": {"target": "Bile acid receptor (Homo sapiens) (UniProt Q96RI1)", "sequence (Q96RI1 whole entry, looked up)": "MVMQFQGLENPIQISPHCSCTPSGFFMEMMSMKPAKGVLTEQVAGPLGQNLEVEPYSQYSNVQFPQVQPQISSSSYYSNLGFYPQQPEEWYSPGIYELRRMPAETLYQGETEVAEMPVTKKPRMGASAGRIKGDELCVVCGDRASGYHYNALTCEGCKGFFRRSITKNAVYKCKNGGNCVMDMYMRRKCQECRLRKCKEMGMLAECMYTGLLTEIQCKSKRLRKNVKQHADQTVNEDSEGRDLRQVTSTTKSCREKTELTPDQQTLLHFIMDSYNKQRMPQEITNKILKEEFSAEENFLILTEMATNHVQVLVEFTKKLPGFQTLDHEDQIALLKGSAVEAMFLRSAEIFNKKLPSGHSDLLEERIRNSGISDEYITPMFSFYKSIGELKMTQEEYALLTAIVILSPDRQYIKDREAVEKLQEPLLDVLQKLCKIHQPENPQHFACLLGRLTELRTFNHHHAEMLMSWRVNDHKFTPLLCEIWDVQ", "assay": "qHTS assay for small molecule agonists of farnesoid X receptor signaling (AID 588527; calls by dose curve;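 also: 0% = vehicle basal and 100% = reference agonist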)", "details": "HEK293T FXR-UAS-bla, beta-lactamase ratio, 16 h; stronger effect = higher value", "how_it_was_run": "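FXR-UAS-bla HEK293T cells (10% dialyzed FBS) preincubated 5-7 h at 37 C, then compounds at up to 92 uM for 16 h at 37 C. CCF4 beta-lactamase read-out after 2 h RT. Normalized to chenodeoxycholic acid (100 uM) and DMSO; Hill fit gave EC50 and efficacy.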"}, "[6]": {"assay": "qHTS assay for small molecule antagonists of retinoid X receptor alpha signaling (AID 588546; active = well fitted inhibition curve with a large enough effect in the signal ratio, with a control signal flat, not every such curve was filed as active; the % refers to the signal ratio; also: potency is read from the fitted curve at half-maximal effect; as to max response: % is scaled to controls: 0 for no effect and ±100 for the full control effect)", "details": "HEK293T RXRa-UAS-bla, beta-lactamase ratio, antagonist mode; measured here: W530 green channel, cytotoxicity proxy", "how_it_was_run": "(§1)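 Beta-lactamase reporter inhibition, read as CCF4 fluorescence ratio (ex 405, em 460/530 nm) after 2 h at RT. HEK293T UAS-bla cells, 2500/well, were stimulated with 9-cis-RA at 500 or 100 nM final alongside test compound for 18 h at 37 C.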"}, "[7]": {"target": "Retinoic acid receptor RXR-alpha (Homo sapiens) (UniProt P19793)", "sequence (P19793 whole entry, looked up)": "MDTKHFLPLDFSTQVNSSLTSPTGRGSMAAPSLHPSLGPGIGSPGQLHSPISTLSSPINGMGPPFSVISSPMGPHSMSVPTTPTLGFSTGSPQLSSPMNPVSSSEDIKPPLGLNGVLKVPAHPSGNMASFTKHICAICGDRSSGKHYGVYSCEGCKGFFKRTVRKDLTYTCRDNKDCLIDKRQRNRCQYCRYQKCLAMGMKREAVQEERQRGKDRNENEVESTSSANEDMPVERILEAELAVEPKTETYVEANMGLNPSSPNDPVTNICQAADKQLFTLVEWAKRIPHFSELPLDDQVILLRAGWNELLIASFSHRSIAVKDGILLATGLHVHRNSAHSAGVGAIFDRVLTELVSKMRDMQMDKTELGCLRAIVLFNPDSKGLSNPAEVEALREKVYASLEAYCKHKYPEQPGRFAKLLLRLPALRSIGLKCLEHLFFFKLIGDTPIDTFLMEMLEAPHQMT", "assay": "qHTS assay for small molecule antagonists of retinoid X receptor alpha signaling (AID 588546)", "details": "HEK293T RXRa-UAS-bla, beta-lactamase ratio, antagonist mode", "how_it_was_run": "as §1"}, "[8]": {"assay": "qHTS assay for small molecule activators of the p53 signaling pathway (AID 651743; active = well fitted activation curve with a large enough effect in the signal ratio, not every such curve was filed as active; the % refers to the signal ratio)", "details": "HCT-116 p53RE-bla, beta-lactamase FRET ratio, 16 h; activation: stronger effect = higher value", "how_it_was_run": "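Screen for p53 pathway agonists uses stably transfected p53RE-bla HCT-116 cells, 4,000 per well, treated 16 h at 37 C with compounds in DMSO.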"}, "[9]": {"assay": "qHTS assay for small molecule activators of the nuclear factor-kappa B (NF-kB) signaling pathway (AID 651749; active = well fitted activation curve with a large enough effect in the signal ratio; the % refers to the signal ratio)", "details": "NF-kB-bla ME-180 cells, beta-lactamase FRET ratio, 16 h; activation: stronger effect = higher value", "how_it_was_run": "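Stably transfected ME-180 line; NF-kB response element upstream of beta-lactamase. Treatment: compound or DMSO, 16 hr. Detection: fluorescent FRET substrate.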"}, "[10]": {"assay": "qHTS assay for environmental chemicals that activate the Aryl hydrocarbon Receptor (AhR) signaling pathway (AID 651777)", "details": "1A2-DRE human hepatoma cells, luciferase, 24 h; activation: stronger effect = higher value", "how_it_was_run": "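Quantitative HTS in stably transfected human liver-derived cells whose luciferase gene sits downstream of the CYP1A2 promoter and dioxin response element. After 24 hr exposure at 37 C, One-Glo luminescence was measured.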"}, "[11]": {"target": "Peroxisome proliferator-activated receptor alpha (Homo sapiens) (UniProt Q07869)", "sequence (Q07869 whole entry, looked up)": "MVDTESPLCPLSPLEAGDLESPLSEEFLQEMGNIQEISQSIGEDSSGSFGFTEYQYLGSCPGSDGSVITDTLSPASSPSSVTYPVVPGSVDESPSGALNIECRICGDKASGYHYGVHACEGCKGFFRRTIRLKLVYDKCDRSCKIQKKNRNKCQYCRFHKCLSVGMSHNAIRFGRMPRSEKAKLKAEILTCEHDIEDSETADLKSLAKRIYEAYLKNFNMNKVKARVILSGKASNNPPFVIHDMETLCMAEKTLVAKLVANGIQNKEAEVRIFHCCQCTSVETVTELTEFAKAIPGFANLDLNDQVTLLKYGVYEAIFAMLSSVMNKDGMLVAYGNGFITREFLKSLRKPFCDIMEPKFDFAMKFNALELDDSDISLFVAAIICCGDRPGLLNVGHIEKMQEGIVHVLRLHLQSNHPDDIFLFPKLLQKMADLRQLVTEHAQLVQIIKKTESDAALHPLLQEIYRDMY", "assay": "qHTS assay for small molecule agonists of the peroxisome proliferator-activated receptor alpha (PPARalpha) signaling pathway (AID 651778)", "details": "PathHunter PPARalpha complementation, chemiluminescence, 6 h; stronger effect = higher value", "how_it_was_run": "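Chemiluminescence from complemented enzyme reported PPARalpha activation in cells after 6 hr of compound treatment at 37 C. The detection reagent was incubated for 60 min at room temperature, and compounds were scored as agonists.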"}, "[12]": {"assay": "qHTS assay for small molecule agonists of the antioxidant response element (ARE) signaling pathway measured by Nrf2-dependant transcriptional activity (AID 720636; active = well fitted curve in the direction sought with a large enough effect in the repeat runs; an effect the other way counts as inactive or inconclusive)", "how_it_was_run": "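Quantitative HTS format in HepG2 cells stably expressing an ARE-luciferase reporter; 16 hr compound treatment at 37 C, luciferase signal detected with ONE-Glo.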"}, "[13]": {"target": "DNA dC->dU-editing enzyme APOBEC-3G (Homo sapiens) (UniProt Q9HC16)", "sequence (Q9HC16 whole entry, looked up)": "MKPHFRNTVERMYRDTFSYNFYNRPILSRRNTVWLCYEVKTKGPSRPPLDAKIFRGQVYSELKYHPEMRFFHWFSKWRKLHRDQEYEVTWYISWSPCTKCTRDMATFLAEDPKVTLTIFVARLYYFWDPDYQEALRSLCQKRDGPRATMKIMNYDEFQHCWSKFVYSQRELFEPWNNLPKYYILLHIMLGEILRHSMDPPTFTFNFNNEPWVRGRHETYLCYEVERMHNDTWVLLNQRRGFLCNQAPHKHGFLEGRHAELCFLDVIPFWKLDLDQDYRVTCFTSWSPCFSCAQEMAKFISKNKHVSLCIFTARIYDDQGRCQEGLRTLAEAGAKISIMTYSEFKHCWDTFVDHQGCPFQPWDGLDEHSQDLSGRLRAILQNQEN", "assay": "qHTS for inhibitors of Vif-A3G interactions: Validation (AID 588379)", "how_it_was_run": "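HeLa cells stably expressing Vif and A3G-eYFP, 700 cells/well, incubated overnight at 37 deg C, then exposed to compound overnight at 37 deg C. Inhibition of Vif-mediated degradation read as increased yellow fluorescence (Ex 488/Em 500-530) by laser-scanning cytometry.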"}, "[14]": {"target": "Cytochrome P450 3A4 (Homo sapiens) (UniProt P08684)", "assay": "qHTS Assay for Activators of Cytochrome P450 3A4 (AID 885)", "how_it_was_run": "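Human CYP3A4 (20 nM) with Luciferin-PPXE at 25 uM (its KM) in 200 mM KPO4; 10 min compound preincubation, then NADPH regeneration and 60 min reaction at RT. Luciferin read by luminescence; normalized to 57 uM ketoconazole full inhibition.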"}, "[15]": {"details": "measured here: cell count channel max response"}, "[16]": {"details": "measured here: lipid channel max response"}},
  "note": "Inconclusive results are not listed. Activity calls are given as the source filed them. Unless noted, calls follow the shape of the dose curve; as a rule, active = well fitted curve in the direction sought with a large enough effect; inconclusive = small, poorly fitted or top-dose-only effect, or another doubt; inactive = no such curve, though single readings can be large; an effect the other way counts as inactive or inconclusive.",
  "data": [
    {"compound": "C#CCOS(=O)OC1CCCCC1Oc1ccc(C(C)(C)C)cc1", "note": "(stereo not drawn)", "values": [
      {"measurement": "Potency", "setting": "[1]", "value": "inactive"},
      {"measurement": "Potency", "setting": "[2]", "value": "inactive"},
      {"measurement": "Potency", "setting": "[3]", "value": "inactive"},
      {"measurement": "activity change, negative = inhibition", "setting": "[4]", "value": "5.08% (inactive)"},
      {"measurement": "max response", "setting": "[4]; [15]", "value": 0.489, "unit": "%"},
      {"measurement": "max response", "setting": "[4]; [16]", "value": 8.3, "unit": "%"},
      {"measurement": "activation", "setting": "[5]", "value": "6.98% (inactive)"},
      {"measurement": "max response", "setting": "[6]", "value": 24.4, "unit": "%"},
      {"measurement": "Potency", "setting": "[7]", "value": "7.08 µM (active)"},
      {"measurement": "Potency", "setting": "[8]", "value": "5.62 µM (active)"},
      {"measurement": "activation", "setting": "[9]", "value": "7.07% (inactive)"},
      {"measurement": "activation", "setting": "[10]", "value": "0.168% (inactive)"},
      {"measurement": "max response", "setting": "[11]", "value": "-1.77% (inactive)"},
      {"measurement": "outcome", "setting": "[12]", "value": "inactive"}
    ]},
    {"compound": "CCN1C[C@@]2(COC(=O)c3ccccc3N3C(=O)CC(C)C3=O)CC[C@H](OC)[C@]34C5C[C@@H]6[C@@H](OC)C[C@@](O)(C5[C@H]6OC)[C@@](O)(C13)[C@@H](OC)C24", "note": "(stereo partly drawn)", "values": [
      {"measurement": "activity change, negative = inhibition", "setting": "[4]", "value": "4.09% (inactive)"},
      {"measurement": "max response", "setting": "[4]; [15]", "value": 6.93, "unit": "%"},
      {"measurement": "max response", "setting": "[4]; [16]", "value": 19.9, "unit": "%"},
      {"measurement": "outcome", "setting": "[13]", "value": "inactive"}
    ]},
    {"compound": "CC1(C)C(=O)C=C[C@@]2(C)C1CC(O)[C@]1(C)C2CC[C@@]2(C)C(c3ccoc3)OC(=O)C3O[C@]312", "note": "(stereo partly drawn)", "values": [
      {"measurement": "Potency", "setting": "[1]", "value": "3.98 µM (active)"},
      {"measurement": "Potency", "setting": "[14]", "value": "inactive"},
      {"measurement": "Potency", "setting": "[2]", "value": "inactive"},
      {"measurement": "Potency", "setting": "[3]", "value": "inactive"},
      {"measurement": "activity change, negative = inhibition", "setting": "[4]", "value": "-4.48% (inactive)"},
      {"measurement": "max response", "setting": "[4]; [15]", "value": 13.8, "unit": "%"},
      {"measurement": "max response", "setting": "[4]; [16]", "value": 11.5, "unit": "%"}
    ]},
    {"compound": "S=C=NCc1ccccc1", "values": [
      {"measurement": "Potency", "setting": "[1]", "value": "25.1 µM (active)"},
      {"measurement": "Potency", "setting": "[14]", "value": "inactive"},
      {"measurement": "Potency", "setting": "[2]", "value": "inactive"},
      {"measurement": "Potency", "setting": "[3]", "value": "inactive"},
      {"measurement": "activity change, negative = inhibition", "setting": "[4]", "value": "4.36% (inactive)"},
      {"measurement": "max response", "setting": "[4]; [15]", "value": -6.33, "unit": "%"},
      {"measurement": "max response", "setting": "[4]; [16]", "value": 0.435, "unit": "%"}
    ]},
    {"compound": "O=c1cccc2n1CC1CNCC2C1", "note": "(stereo not drawn)", "values": [
      {"measurement": "Potency", "setting": "[14]", "value": "inactive"},
      {"measurement": "Potency", "setting": "[2]", "value": "inactive"},
      {"measurement": "activity change, negative = inhibition", "setting": "[4]", "value": "8.73% (inactive)"},
      {"measurement": "max response", "setting": "[4]; [15]", "value": 7.65, "unit": "%"},
      {"measurement": "max response", "setting": "[4]; [16]", "value": 18, "unit": "%"},
      {"measurement": "outcome", "setting": "[13]", "value": "inactive"}
    ]},
    {"compound": "COc1cc2c(cc1OC)[C@]13CCN4CC5=CCOC6CC(=O)N2[C@@H]1[C@@H]6C5C[C@@H]43", "note": "(stereo partly drawn)", "values": [
      {"measurement": "Potency", "setting": "[1]", "value": "inactive"},
      {"measurement": "activity change, negative = inhibition", "setting": "[4]", "value": "-2% (inactive)"},
      {"measurement": "max response", "setting": "[4]; [15]", "value": -11.3, "unit": "%"},
      {"measurement": "max response", "setting": "[4]; [16]", "value": -11.3, "unit": "%"},
      {"measurement": "outcome", "setting": "[13]", "value": "inactive"}
    ]}
  ]
}
